KB-3-1 cytotox – kills parental KB-3-1 adenocarcinoma cells. KB-3-1 viability, CellTiter-Glo ATP luminescence, 72 h. 1.4% of 400,000 active. Potency, µM (doses to about 46.1 µM), actives largely listed as cytotoxic; further: potency means the concentration at half of the fitted maximal effect; nearly all actives have a fitted effect of over 60% in size
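72 h, 37 °C compound treatment of KB-3-1 parental cells; CellTiter-Glo added, 10 min, luminescence read. Data corrected against DMSO-only plates and normalized before curve fitting.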
A549 viability – A549 cytotoxicity, counter-screen for Nrf2 inhibitors; 0.16% of 390,000 active; AID 504648; Potency, µM (highest dose often 46 µM), for inactives: at the top dose activity change, negative = cytotoxicity, hits mostly inhibitors; A549 ARE-Fluc cells, CellTiter-Fluor viability, 18-24 h; further: potency means the concentration at half of the fitted maximal effect
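Cytotoxicity counterscreen: CellTiter-Fluor fluorescence was measured in A549 ARE_Fluc cells after 18-24 h of compound exposure in a concentration series. The subsequent BugLite luminescent read reports ARE-luciferase activity.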
KB-V1 cytotox – kills drug-selected multidrug resistant KB-V1 cells; KB-V1 MDR cells viability, CellTiter-Glo, 72 h; Potency, µM (top dose mostly 46.1 µM), usual class: cytotoxic; 3.4% of 400,000 active; AID 1347076; further: potency means the concentration at half of the fitted maximal effect; nearly all actives have a fitted effect of over 60% in size
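KB-V1 cells (P-gp-expressing MDR subline of KB-3-1) in phenol-red-free DMEM with 10% FBS were exposed to library compounds over a concentration series for 72 h at 37 degrees C. Viability read by CellTiter-Glo luminescence; concentration-effect curves fitted after normalization.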
Nrf2 inh – blocks Nrf2 signaling | A549 ARE-Fluc reporter, luciferase luminescence, 18-24 h | Potency, µM (titrated, usually from 46 µM), without a hit: at the top dose activity change, negative = inhibition, usual class: inhibitors | AID 504444 | 2.1% of 360,000 active; further: potency means the concentration at half of the fitted maximal effect; nearly all actives have a fitted effect of over 60% in size
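Nrf2 activity is the BugLite luminescence, read 15 min after reagent at room temperature, following CellTiter-Fluor cytotoxicity readout (30 min, 37C). Compound titrations were applied for 18-24 h to 5000 A549 ARE_Fluc cells/well in 5% FBS OPTI-MEM.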
PI4K2A block – PI4K2A (human) kinase inhibition; 0.13% of 420,000 active; AID 1346378; purified PI4K2A, ADP-Glo luminescence, 1 h; hits give low values; activity change, negative = inhibition, % at 76.9 µM; in the data active means activity change below about -50%; inconclusive means mostly about -30% to -49%;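 further: -100% = wells without enzyme as full effect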
Target sequence (Q9BTU6 whole entry, looked up): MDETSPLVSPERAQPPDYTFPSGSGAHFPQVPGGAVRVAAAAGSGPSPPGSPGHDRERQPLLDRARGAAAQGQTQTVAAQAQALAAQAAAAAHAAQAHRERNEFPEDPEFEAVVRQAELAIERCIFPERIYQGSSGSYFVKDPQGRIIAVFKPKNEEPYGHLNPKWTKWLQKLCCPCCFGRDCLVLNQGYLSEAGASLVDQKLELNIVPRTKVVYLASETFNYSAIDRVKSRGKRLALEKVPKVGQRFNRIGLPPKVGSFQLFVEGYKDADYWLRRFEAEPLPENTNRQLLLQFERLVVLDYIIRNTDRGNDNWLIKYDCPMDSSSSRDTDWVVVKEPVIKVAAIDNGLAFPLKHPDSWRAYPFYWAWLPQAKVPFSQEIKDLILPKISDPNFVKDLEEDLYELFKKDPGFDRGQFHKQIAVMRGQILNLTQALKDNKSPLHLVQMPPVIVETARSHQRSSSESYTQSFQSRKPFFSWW
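In this quantitative HTS, ADP production by PI4K2A was quantified luminescently after 1 h at ambient temperature; 100 microM adenosine served as plate-quality control.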
Giardia kill – Giardia lamblia killing; 0.15% of 340,000 active; Giardia lamblia trophozoite viability; activity change, % at 7.66 µM, hits read low; in the data active means activity change below about -80%; inconclusive means between about -30% and that limit;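 further: parasites exposed to compound for two days anaerobically before the ATP read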
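Compounds were tested on trophozoites seeded at 100 cells/well and held 48 hrs at 37 deg C anaerobically. An ATP-based luminescent kit measured the remaining live cells.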
Starred values were filed as active, the others as inactive; [ ] = remark or other dose. The list is not random: actives were taken first. Their share in the collection is about 5.7%. Unless noted, the call rests on the fitted dose curve; in most records, active means well fitted curve in the direction sought with a large enough effect; inconclusive means small, poorly fitted or top-dose-only effect, or another doubt; inactive means no such curve, though single readings can be large; an effect the other way counts as inactive or inconclusive. Unless noted, on the % scale 0 is the no-effect control and ±100 the full control effect.

`COc1ccc(N2CCN(CCCNC(=O)Cc3ccc(C(F)(F)F)cc3)CC2)cc1` gave PI4K2A block -2.
For C/C(=N/NC(=O)c1ccc2c(c1)OCO2)c1ccc(Br)s1 the results were KB-3-1 cytotox inactive, A549 viability -2%, KB-V1 cytotox inactive, Nrf2 inh inconclusive, PI4K2A block -2 and Giardia kill -25.
CCOC(=O)c1ccccc1NC(=O)c1ccccc1N(C)S(C)(=O)=O was read as KB-3-1 cytotox inactive, A549 viability -4%, KB-V1 cytotox 18µM*, Nrf2 inh 7%, PI4K2A block -4 and Giardia kill -4.
`COC(=O)C12C=C3CC(C)=C3C(=O)N1Cc1[nH]c3ccccc3c1C2` (configuration not stated) gave PI4K2A block -8.
For CCOc1c2ccc(C(=O)NCc3cc(C(F)(F)F)cc(C(F)(F)F)c3)cc2nn1CCOC the results were KB-3-1 cytotox inactive, A549 viability -6%, KB-V1 cytotox inactive, Nrf2 inh inconclusive, PI4K2A block -2 and Giardia kill 1.
O=C(O)c1ccccc1Nc1ccc([N+](=O)[O-])c2nonc12 was read as KB-3-1 cytotox inconclusive, A549 viability 18µM*, KB-V1 cytotox inactive, Nrf2 inh -21%, PI4K2A block -7 and Giardia kill inconclusive.
`Cc1nn(Cc2ccc(C(=O)Nc3ccccc3C(F)(F)F)o2)c(C)c1Br` gave KB-3-1 cytotox inconclusive, A549 viability -14%, KB-V1 cytotox inactive, Nrf2 inh inconclusive, PI4K2A block -2 and Giardia kill 8.
`O=C(c1cccc(I)c1)N1CCC(Oc2cccnc2)CC1` gave PI4K2A block -7.
`O=C(c1ccco1)N1CCN(c2c([N+](=O)[O-])nn(-c3cccc(Cl)c3)[n+]2[O-])CC1` gave KB-3-1 cytotox inactive, A549 viability 18%, KB-V1 cytotox inactive, Nrf2 inh 30%, PI4K2A block -2 and Giardia kill -87*.
Screening Cc1cc(C)c(S(=O)(=O)/N=C2/C=C(Sc3ncn[nH]3)C(=O)c3ccccc32)cc1C returned KB-3-1 cytotox inconclusive, A549 viability inconclusive, KB-V1 cytotox inconclusive, Nrf2 inh inconclusive, PI4K2A block -54* and Giardia kill 1.
Screening Cc1ccc2nc(-c3ccc(NC(=O)Cc4cccs4)cc3)[nH]c2c1 returned KB-3-1 cytotox inactive, A549 viability inconclusive, KB-V1 cytotox inactive, Nrf2 inh inconclusive, PI4K2A block 2 and Giardia kill 1.
Cc1ccc(/C=C2\SC(=S)N(CCCC(=O)NNC(=O)c3ccccc3O)C2=O)cc1 was read as KB-3-1 cytotox inactive, A549 viability -3%, KB-V1 cytotox inactive, Nrf2 inh 10µM*, PI4K2A block 0 and Giardia kill 3.
Screening O=C(NC1CCCCC1)C(c1ccncc1)N(Cc1ccccc1)C(=O)c1ccc(-c2ccccc2)[nH]1 (configuration not stated) returned KB-3-1 cytotox inconclusive, KB-V1 cytotox 23µM*, Nrf2 inh inconclusive, PI4K2A block -5 and Giardia kill 8.
O=C(CSc1nnc(SCc2cccc3ccccc23)s1)c1ccc2c(c1)OCO2 was read as KB-3-1 cytotox inactive, A549 viability inconclusive, KB-V1 cytotox 18µM*, Nrf2 inh 2%, PI4K2A block 11 and Giardia kill -9.
For COc1ccc(N2CC(C(=O)Nc3cc(C(F)(F)F)ccc3N3CCCC3)CC2=O)c(OC)c1 (configuration not stated) the results were KB-3-1 cytotox inconclusive, A549 viability -12%, KB-V1 cytotox inconclusive, Nrf2 inh 14%, PI4K2A block -3 and Giardia kill -12.
Screening Cc1ccc(Oc2cc([N+](=O)[O-])cc3c2C(=O)Nc2ccccc2O3)cc1 returned KB-3-1 cytotox inconclusive, A549 viability -8%, KB-V1 cytotox inactive, Nrf2 inh 15µM*, PI4K2A block -4 and Giardia kill 1.
Screening c1ccc(-n2nnnc2-c2cnc(-c3ccncc3)nc2-c2cccs2)cc1 returned KB-3-1 cytotox inactive, A549 viability 21%, KB-V1 cytotox inconclusive, Nrf2 inh -2%, PI4K2A block 0 and Giardia kill -11.
For CCOc1ccc(S(=O)(=O)N(CC)CC)cc1NC(=O)CSCc1c(C)noc1C the results were KB-3-1 cytotox inactive, A549 viability -18%, KB-V1 cytotox 7.3µM*, Nrf2 inh inconclusive, PI4K2A block 1 and Giardia kill -3.
CCCCNCc1cc(Cl)c(OCCC)c(OCC)c1 was read as KB-3-1 cytotox inactive, A549 viability -4%, KB-V1 cytotox 16µM*, Nrf2 inh 5%, PI4K2A block 16 and Giardia kill -1.
For CCOc1ccc2[nH]c(=O)c(CN(Cc3ccc(F)cc3)C(=O)c3ccco3)cc2c1 the results were KB-3-1 cytotox 16µM*, A549 viability -22%, KB-V1 cytotox 15µM*, Nrf2 inh inconclusive, PI4K2A block -3 and Giardia kill -4.
For C[C@H]1[C@@H](N)CC[C@@]23CCCN2C(=O)CCC[C@@H]13 the results were PI4K2A block -5.
C(=N\NC1=Nc2cccc3cccc1c23)/c1ccccn1 was read as KB-3-1 cytotox 23µM*, A549 viability inconclusive, KB-V1 cytotox inconclusive, Nrf2 inh 22%, PI4K2A block -2 and Giardia kill -1.
Screening C[C@@H]1[C@@H](c2ccccc2)OC(O)([C@H](Cc2ccccc2)NC(=O)OC(C)(C)C)CN1C (some centres not stated) returned PI4K2A block -5.
`COC(=O)[C@]12CCCCC=C1N(Cc1ccc(OC)cc1)C(=O)[C@@H]2CC(=O)NCCCN1CCCC1=O` gave PI4K2A block -4.
`CC(C)OP(=O)(c1ccc(N(C)C)cc1)C(O)c1ccccc1F` (configuration not stated) gave KB-3-1 cytotox inactive, A549 viability -8%, KB-V1 cytotox inconclusive, Nrf2 inh -11%, PI4K2A block 5 and Giardia kill 2.
`O=C(Nc1ncccc1O)c1ccc(S(=O)(=O)Nc2ccccc2)cc1` gave KB-3-1 cytotox 10µM*, A549 viability 0%, KB-V1 cytotox 9.2µM*, Nrf2 inh -21%, PI4K2A block 0 and Giardia kill 12.
Cc1ccc(N2CCN(S(=O)(=O)c3ccc(Cl)s3)CC2C)cc1 (configuration not stated) was read as KB-3-1 cytotox inactive, A549 viability -4%, KB-V1 cytotox inconclusive, Nrf2 inh 13µM*, PI4K2A block -3 and Giardia kill 11.
